# Assay results taken from PubChem BioAssay (EPA / NIEHS).
# Several values for one entry are separate records, joined by “and”; a condition that tells them apart may be missing. Equal entries are not always repeated. Activity calls are given as the source filed them. The calls were made as follows: active = hit-call score of the fitted dose curve at least 0.9, where 1 is the maximum; inactive = score below 0.9.
# Test: BSK_hDFCGF_Proliferation: Cell Proliferation Assessment in the BioMAP Diversity Plus: hDFCGF Assay (AID 2283059);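 also: curves fitted for both rise and fall of signal versus DMSO baseline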
# Conditions: primary human foreskin fibroblasts
# Procedure: BSK_hDFCGF is a cell-based, multiplexed-readout assay that uses foreskin fibroblast, a human skin primary cell, with measurements taken at 24 hours after chemical dosing in a 96-well plate.BSK_hDFCGF_Proliferation is an assay component measured in the BSK_hDFCGF assay. It measures […] related to cell proliferation using Sulforhodamine staining technology.Data from the assay component BSK_hDFCGF_Proliferation was analyzed into 1 assay endpoint. This assay endpoint, BSK_hDFCGF_Proliferation, was analyzed with bidirectional fitting relative to DMSO as the negative control and baseline of activity. Using a type of viability reporter, measures of total protein for gain or loss-of-signal activity can be used to understand the viability at the cellular-level. Furthermore, this assay endpoint can be referred to as a secondary readout, because this assay has produced multiple assay endpoints where this one serves a viability function. To generalize the intended target to other relatable targets, this assay endpoint is annotated to the cell cycle intended target family, where the subfamily is proliferation.
# The levels of cell surface (or secreted, indicated by the prefix "s") biomarker endpoints were measured by ELISA. Overt cytotoxicity to cells in confluent adherent cultures (all systems other than the BT system) was assessed by measuring total protein levels using sulforhodamine B (SRB) staining in parallel cultures at the time of biomarker measurements, indicated as SRB endpoints. For proliferation assays for adherent cell types, individual cell types are cultured at sub-confluence and relative cell numbers quantified by SRB staining at time points optimized for each system (48 h: 3C and CASM3C systems; 72 h: BT and HDF3CGF systems; 96 h: SAg system). SRB was performed by staining cells with 0.1% SRB after fixation with 10% TCA and reading wells at 560 nm.Viability and proliferation of PBMC (T cells) was quantified by Alamar Blue reduction for the SAg and BT systems. For PBMC viability (referred to as PBMC Cytotoxicity within the assay endpoint names), cells were plated (75,000/well in a 96-well plate) and then chemical samples added for 1 h before addition of activators, SEB and TSST-1 (20 ng/mL final concentration each). Cells were incubated for 90 h. Then, Alamar Blue (20 uL/well) (Invitrogen, Cat DAL1100) was added for 6 h, and the plates were read with a fluorescence microplate reader at 546/580 nm (excitation/emission). For PBMC proliferation, cells were plated and activated as above but incubated for only 16 h prior to addition of Alamar Blue. Plates were read after 6 h.
Compound,outcome,AC50
CC(C)C(=O)C(C)C,inactive,
O=C1CCCN1CCO,inactive,
C=CCOCC(O)CCl (stereo unspecified),inactive,
C=CC(=O)OCC(Br)CBr (stereo unspecified),,5.47 µM (active)
O=C(Cl)c1cc(C(=O)Cl)cc(C(=O)Cl)c1,,3.77 µM (active)
c1ccc2c(c1)ccc1ncccc12,,20 µM (active)
c1ccc2c(c1)ccc1cc3c(ccc4ccccc43)cc12,inactive,
CCCCCCCCCCCCCCCC[N+](C)(C)CC,,0.484 µM (active)
CCO[Si](CCCN=C=O)(OCC)OCC,inactive,
c1ccc(-c2ccccn2)nc1,inactive,
O=C(c1ccc(O)cc1)c1ccc(O)cc1O,inactive,
CCCCC(CC)COC(=O)c1ccccc1O (stereo unspecified),,7 µM (active)
CCOc1nc(F)cc2nc(S(=O)(=O)Nc3c(Cl)cccc3C(=O)OC)nn12,inactive,
C=C[Si](OC(C)=O)(OC(C)=O)OC(C)=O,,32.4 µM (active) and 20 µM (active)
S=C(NC1CCCCC1)NC1CCCCC1,inactive,
O=Nc1ccc(O)cc1,inactive,
CC(C)(c1cc(Br)c(OCCO)c(Br)c1)c1cc(Br)c(OCCO)c(Br)c1,,4.47 µM (active)
N#[N+]c1ccc2c(S(=O)(=O)[O-])cccc2c1O,inactive,

Compound,outcome,AC50
COc1ccc2nc(N)sc2c1,inactive,
O=C(Nc1ccccc1SSc1ccccc1NC(=O)c1ccccc1)c1ccccc1,inactive,
CCCCC/C=C\C/C=C\CCCCCCCC(=O)OC,,5.85 µM (active)
CO[Si](OC)(OC)c1ccccc1,inactive,
C/C=C\C/C=C/CCCCCCCCOC(C)=O,,29.7 µM (active)
CCO[Si](C)(OCC)OCC,inactive,
CN1C(=O)N(C)C(O)C1O (stereo unspecified),inactive,
CC1OC1C1CCC2(C)OC2C1 (stereo unspecified),inactive,
C=CCOc1c(Br)cc(Br)cc1Br,,10.3 µM (active)
COCc1c(C(C)C)nc(C(C)C)c(/C=C/[C@@H](O)C[C@@H](O)CC(=O)O)c1-c1ccc(F)cc1,,0.0803 µM (active)
C=CC=CC=CCCCCC,,7.28 µM (active)
Nc1ccc(N)c(Cl)c1,,9.65 µM (active)
CCCCCCCCc1ccc(Nc2ccc(CCCCCCCC)cc2)cc1,inactive,
CCCCNc1ccc(NCCCC)c2c1C(=O)c1ccccc1C2=O,inactive,
CCOC(=O)c1ccccc1C(=C1C=C(Br)C(=O)C(Br)=C1)c1cc(Br)c(O)c(Br)c1,,3.46 µM (active) and 3.43 µM (active)
C#CC1(O)CC[C@H]2[C@@H]3CCC4=CCCC[C@@H]4[C@H]3CC[C@@]21C (stereo partly specified),,15.1 µM (active)
CCCCC(CC)COCC1CO1 (stereo unspecified),inactive,
O=c1c2ccccc2oc2ccccc12,inactive,
